Test [1] relates to Vero E6 infected with SARS-CoV-2. As to the kind of experiment: morphology score (similarity to uninfected cells); higher = more like uninfected cells. The following applies: 24 h.
For test [2] the test system is unchanged. In words: SARS-CoV-2 infection rate relative to infected DMSO; higher = more infection, active = 60 or less. As to conditions: 24 h.

Turning to `C[C@H](Nc1ncnc2[nH]cnc12)c1nc2ccc(F)cc2c(=O)n1-c1ccccc1` [acalisib] (0.833333 µM), the morphology score in test [1] is -0.115. The SARS-CoV-2 infection rate in test [2] was 110% (inactive).

In turn, `COC1(C2=NCCN2)COc2ccccc2O1` (stereo not given) (10 µM) yielded a morphology score in test [1] of 0.0681. The SARS-CoV-2 infection rate in test [2] is 92.5% (inactive).

`O=C(OC(C(F)(F)F)C(F)(F)F)N1CCN(Cc2cccc(Oc3ccccc3)c2)CC1` (10 µM) had a morphology score in test [1] of -0.142. Besides, the SARS-CoV-2 infection rate in test [2] was 24.5% (active).

Take `CCCCCCCCCC(=O)OC1(c2ccc(Cl)cc2)CCN(CCCC(=O)c2ccc(F)cc2)CC1` [haloperidol-decanoate] (10 µM): the morphology score in test [1] is 0.166. Also, the SARS-CoV-2 infection rate in test [2] was 96% (inactive).

Consider `O=C([O-])c1ccccn1.O=C([O-])c1ccccn1.O=C([O-])c1ccccn1.[Cr+3]` [chromium-picolinate] (10 µM), for which the morphology score in test [1] is -0.0147. In addition, the SARS-CoV-2 infection rate in test [2] was 112% (inactive).

As to `C[N+]1([O-])[C@@H]2CC[C@H]1C[C@@H](OC(=O)C(CO)c1ccccc1)C2` (stereo not given in full) [atropine-oxide] (10 µM), in test [1], the morphology score was 0.0224. In test [2], the SARS-CoV-2 infection rate is 106% (inactive).

`CCOC(=O)COc1ccc2c(=O)cc(-c3ccccc3)oc2c1` [efloxate] (10 µM) showed a morphology score in test [1] of 0.19. Moreover, in test [2], the SARS-CoV-2 infection rate is 96.5% (inactive).

Consider `Nc1nc2c(ccc3ccccc32)s1` (10 µM), for which the morphology score in test [1] was -0.0747. For the same compound, the SARS-CoV-2 infection rate in test [2] was 102% (inactive).

Regarding `O=S(=O)(O)c1ccc(-c2c3nc(c(-c4ccc(S(=O)(=O)O)cc4)c4ccc([nH]4)c(-c4ccc(S(=O)(=O)O)cc4)c4nc(c(-c5ccc(S(=O)(=O)O)cc5)c5ccc2[nH]5)C=C4)C=C3)cc1` (10 µM), the morphology score in test [1] was -0.0273. Besides, the SARS-CoV-2 infection rate in test [2] is 102% (inactive).

Turning to `C[C@@H](CN1CCC(n2c(=O)[nH]c3cc(Cl)ccc32)CC1)NC(=O)c1ccc2ccccc2c1` (10 µM), in test [1], the morphology score came out at 0.46. Besides, in test [2], the SARS-CoV-2 infection rate is 87% (inactive).

Regarding `C[n+]1c2cc(N)ccc2cc2ccc(N)cc21` [acriflavinium] (0.833333 µM), the morphology score in test [1] was determined as 0.0932. Moreover, in test [2], the SARS-CoV-2 infection rate is 98.5% (inactive).

Consider `Fc1ccc(Cn2c(NC3CCNCC3)nc3ccccc32)cc1` [tecastemizole] (10 µM), for which, in test [1], the morphology score was -0.00173. Moreover, the SARS-CoV-2 infection rate in test [2] was 111% (inactive).

Compound `CN(C)C(=O)[C@H](O)[C@H](Cc1ccccc1)NC(=O)c1cc2cc(Cl)ccc2[nH]1` (10 µM) came in with a morphology score in test [1] of 0.225. In test [2], the SARS-CoV-2 infection rate was 102% (inactive).

Regarding `Cc1cc2c(F)c(Oc3ncnn4cc(OC[C@@H](C)OC(=O)[C@H](C)N)c(C)c34)ccc2[nH]1` [brivanib-alaninate] (10 µM), in test [1], the morphology score was found to be 0.385. In test [2], the SARS-CoV-2 infection rate is 106% (inactive).

As for `Cc1ccc(C(=O)N(CCCN)[C@@H](c2oc3cc(Cl)ccc3c(=O)c2Cc2ccccc2)C(C)C)cc1` (0.833333 µM), in test [1], the morphology score is -0.422. Moreover, the SARS-CoV-2 infection rate in test [2] was 115% (inactive).

The compound `N[C@@H](CC(=O)N1CCn2c(nnc2C(F)(F)F)C1)Cc1cc(F)c(F)cc1F` [sitagliptin] (10 µM) displayed a morphology score in test [1] of 0.0472. In addition, the SARS-CoV-2 infection rate in test [2] was 98% (inactive).

Turning to `O=C(O)c1cc(/N=N/c2ccc(O)c(C(=O)O)c2)ccc1O` [olsalazine] (10 µM), the morphology score in test [1] stood at 0.062. The SARS-CoV-2 infection rate in test [2] is 104% (inactive).

In test [1], `CC(C)[C@H]1c2ccc(F)cc2CC[C@@]1(CCN(C)CCCc1nc2ccccc2[nH]1)OC(=O)C1CC1` (0.833333 µM) gave a morphology score of 0.0422. Further, the SARS-CoV-2 infection rate in test [2] was 98% (inactive).

In test [1], `CC(=O)c1ccc2c(c1)[C@H](NC(=O)c1ccc(F)c(Cl)c1)[C@H](O)C(C)(C)O2` [tonabersat] (10 µM) yielded a morphology score of 0.372. Also, in test [2], the SARS-CoV-2 infection rate was 94.5% (inactive).

The compound `COc1cc(OC)c(C(=O)CCCCN2CCC3(CC2)NC(=O)NC3=O)cc1NS(=O)(=O)c1ccc(C(F)(F)F)cc1` (10 µM) registered a morphology score in test [1] of 0.222. For the same compound, the SARS-CoV-2 infection rate in test [2] was 93% (inactive).

With `CC1(C)CCC(C)(C)c2cc(NC(=O)c3ccc(C(=O)O)cc3)ccc21` [tamibarotene] (10 µM), the morphology score in test [1] was found to be 0.135. The SARS-CoV-2 infection rate in test [2] is 108% (inactive).

With `C[N+]1(C)CCc2cc3c(cc2[C@H]1[C@@H]1OC(=O)c2c1ccc1c2OCO1)OCO3` [bicuculline-methochloride-(-)] (10 µM), the morphology score in test [1] is -0.156. In addition, the SARS-CoV-2 infection rate in test [2] is 110% (inactive).

Take `CCCCC(=O)OCC(=O)[C@]1(O)Cc2c(O)c3c(c(O)c2[C@@H](O[C@H]2C[C@H](NC(=O)C(F)(F)F)[C@H](O)[C@H](C)O2)C1)C(=O)c1c(OC)cccc1C3=O` [valrubicin] (0.833333 µM): the morphology score in test [1] amounted to 0.122. Also, in test [2], the SARS-CoV-2 infection rate was 97% (inactive).

`COC(=O)CCc1ccc(OCC(O)CNC(C)C)cc1` (stereo not given) [esmolol] (10 µM) gave a morphology score in test [1] of -0.00906. In test [2], the SARS-CoV-2 infection rate was 116% (inactive).

Compound `CCn1cc(C(=O)O)c(=O)c2ccc(C)nc21` [nalidixic-acid] (10 µM) had a morphology score in test [1] of -0.0613. The SARS-CoV-2 infection rate in test [2] was 106% (inactive).

`O=C(N[C@H]1CN2CCC1CC2)c1ccc2c(c1)OCCO2` (10 µM) yielded a morphology score in test [1] of -0.0253. Further, the SARS-CoV-2 infection rate in test [2] was 100% (inactive).

`O=C(O)[C@H](O)c1ccccc1` [mandelic-acid] (10 µM) displayed a morphology score in test [1] of -0.0448. In addition, the SARS-CoV-2 infection rate in test [2] is 114% (inactive).

`CCc1[nH]c(=O)[nH]c1C(=O)c1ccncc1` [piroximone] (10 µM) showed a morphology score in test [1] of 0.142. Also, in test [2], the SARS-CoV-2 infection rate was 100% (inactive).

Turning to `NCCC(O)(P(=O)(O)O)P(=O)(O)O` [pamidronate] (10 µM), the morphology score in test [1] turned out to be 0.09. Further, in test [2], the SARS-CoV-2 infection rate is 114% (inactive).

For `O=C(Cc1ccc(-c2ccccc2)cc1)Nc1ccccn1` [difenpiramide] (10 µM), in test [1], the morphology score came to 0.431. Besides, in test [2], the SARS-CoV-2 infection rate was 62% (inactive).

(Values after the supplement of paper PMC13380429.)
